We go through six molecules from PubChem BioAssay (EPA / NIEHS).

Read-out in experiment [1]: Interleukin-1 alpha (IL1a), IL1A (gene 3552)
Briefly: BSK_BF4T_IL1a: BioMAP Diversity Plus: BF4T Assay for Interleukin-1 alpha (IL1a) Biomarker Activity (AID 2284264). To be noted: primary human bronchial epithelial cells with fibroblasts. The gist of the method: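 Human bronchial epithelial cells co-cultured with dermal fibroblasts, dosed and read at 24 h. Secreted/surface IL-1α quantified by ELISA; gain-of-signal fitted relative to DMSO baseline. Parallel SRB total-protein staining tracked cytotoxicity.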

Read-out in the next experiment: Decorin, DCN (gene 1634)
Put plainly: BSK_MyoF_Decorin: BioMAP Diversity Plus: MyoF Assay for Decorin Biomarker Activity (AID 2284265). To be noted: primary human lung fibroblasts. In a few lines:
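ELISA readout of decorin, 24 h post-dosing; primary human lung fibroblast (MyoF) culture; gain-of-signal fit vs DMSO baseline.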

Read-out in experiment [2]: KRT18 (gene 3875)
Put plainly: BSK_BF4T_Keratin818: BioMAP Diversity Plus: BF4T Assay for Keratin 818 Biomarker Activity (AID 2284266). To be noted: primary human bronchial epithelial cells with fibroblasts. In a few lines: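 Co-culture of human bronchial epithelial cells and dermal fibroblasts, chemical exposure 24 h. Keratin 8/18 measured by ELISA; positive-direction fit vs DMSO. SRB total protein run in parallel cultures for cytotoxicity.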

Experiment [3] in a line: BSK_MyoF_SRB: Viability Assessment in the BioMAP Diversity Plus: MyoF Assay (AID 2284267).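 Further: total protein by SRB absorbance in parallel cultures as cytotoxicity measure.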 Particulars: primary human lung fibroblasts. In a few lines: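 Human lung fibroblasts dosed with chemical and assessed 24 h later for overt cytotoxicity in parallel cultures. Total protein quantified by sulforhodamine B staining (0.1% SRB after 10% TCA fixation), read at 560 nm, analysed in positive direction versus DMSO baseline.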

Read-out in experiment [4]: Matrix Metallopeptidase 1 (MMP1), MMP1 (gene 4312)
Briefly: BSK_MyoF_MMP1: BioMAP Diversity Plus: MyoF Assay for Matrix Metallopeptidase 1 (MMP1) Biomarker Activity (AID 2284268). Particulars: primary human lung fibroblasts. In a few lines: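 Cells: human lung fibroblasts. Exposure: 24 h chemical dosing. Detection: ELISA for MMP1. Analysis: upward fitting against DMSO negative control.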

Read-out in experiment [5]: TIMP metallopeptidase inhibitor 1 (TIMP1), TIMP1 (gene 7076)
Briefly: BSK_MyoF_TIMP1: BioMAP Diversity Plus: MyoF Assay for TIMP metallopeptidase inhibitor 1 (TIMP1) Biomarker Activity (AID 2284269). Particulars: primary human lung fibroblasts. In a few lines:
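Primary human lung fibroblasts, MyoF multiplex system; chemical exposure 24 h; TIMP-1 by ELISA; positive fitting direction vs DMSO control.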

Read-out in experiment [6]: Matrix Metallopeptidase 1 (MMP1), MMP1 (gene 4312)
Briefly: BSK_BF4T_MMP1: BioMAP Diversity Plus: BF4T Assay for Matrix Metallopeptidase 1 (MMP1) Biomarker Activity (AID 2284270). To be noted: primary human bronchial epithelial cells with fibroblasts. The gist of the method: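 Co-culture of human bronchial epithelial cells and dermal fibroblasts; MMP-1 levels measured by ELISA 24 hours after chemical dosing, relative to DMSO. Cytotoxicity checked in parallel cultures by SRB total-protein staining.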

Read-out in experiment [7]: Matrix Metallopeptidase 3 (MMP3), MMP3 (gene 4314)
Briefly: BSK_BF4T_MMP3: BioMAP Diversity Plus: BF4T Assay for Matrix Metallopeptidase 3 (MMP3) Biomarker Activity (AID 2284271). To be noted: primary human bronchial epithelial cells with fibroblasts. In a few lines:
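Co-culture of human bronchial epithelial cells and dermal fibroblasts dosed 24 h; MMP-3 measured by ELISA, positive-direction fit versus DMSO. Cytotoxicity tracked by SRB total-protein staining (560 nm) in parallel cultures.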

Read-out in experiment [8]: Plasminogen Activator Inhibitor-1 (PAI1), SERPINE1 (gene 5054)
Briefly: BSK_BF4T_PAI1: BioMAP Diversity Plus: BF4T Assay for Plasminogen Activator Inhibitor-1 (PAI1) Biomarker Activity (AID 2284273). Particulars: primary human bronchial epithelial cells with fibroblasts. In a few lines:
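Co-culture of human bronchial epithelial cells and dermal fibroblasts exposed to compound for 24 h. PAI-1 measured by ELISA; activity fitted in positive direction versus DMSO. Parallel SRB staining assessed overt cytotoxicity.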

Experiment [9] can be described thus: BSK_BF4T_SRB: Viability Assessment in the BioMAP Diversity Plus: BF4T Assay (AID 2284274). To be noted: primary human bronchial epithelial cells with fibroblasts. In a few lines: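 Co-culture of human bronchial epithelial cells and dermal fibroblasts (BioMAP BF4T) exposed 24 h. Total protein by sulforhodamine B staining (0.1% SRB after 10% TCA fixation, 560 nm) in parallel cultures; fitted vs DMSO.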

Read-out in experiment [10]: Matrix Metallopeptidase 9 (MMP9), MMP9 (gene 4318)
Put plainly: BSK_BF4T_MMP9: BioMAP Diversity Plus: BF4T Assay for Matrix Metallopeptidase 9 (MMP9) Biomarker Activity (AID 2284276). To be noted: primary human bronchial epithelial cells with fibroblasts. The gist of the method:
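Co-culture of human bronchial epithelial cells and dermal fibroblasts dosed for 24 h; MMP-9 quantified by ELISA and fitted upward versus DMSO. Cytotoxicity monitored in parallel cultures by SRB total-protein staining at the biomarker time point.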

Read-out in experiment [11]: Interleukin-8 (IL8), CXCL8 (gene 3576)
Put plainly: BSK_IMphg_IL8: BioMAP Diversity Plus: IMphg Assay for Interleukin-8 (IL8) Biomarker Activity (AID 2284277). To be noted: primary human endothelial cells with macrophages. The gist of the method:
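Co-culture of human venular endothelial cells and macrophages exposed to chemicals for 24 h; IL-8 quantified by ELISA and compared against the DMSO baseline, with SRB total-protein staining in parallel cultures for cytotoxicity.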

Read-out in experiment [12]: Interferon-inducible T-cell alpha chemoattractant (ITAC), CXCL11 (gene 6373)
Briefly: BSK_BE3C_ITAC: BioMAP Diversity Plus: BE3C Assay for Interferon-inducible T-cell alpha chemoattractant (ITAC) Biomarker Activity (AID 2284279). To be noted: primary human bronchial epithelial cells. The gist of the method: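 Steps: dose human bronchial epithelial cells with chemical; incubate 24 h; measure I-TAC by ELISA; fit endpoint in positive direction against DMSO control. Cytotoxicity was checked in parallel cultures by SRB staining at harvest.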

Read-out in experiment [13]: Interleukin-8 (IL8), CXCL8 (gene 3576)
Briefly: BSK_BE3C_IL8: BioMAP Diversity Plus: BE3C Assay for Interleukin-8 (IL8) Biomarker Activity (AID 2284280). To be noted: primary human bronchial epithelial cells. The gist of the method: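 IL-8 signal gain, normalised to DMSO vehicle, was scored after a 24 h chemical exposure of primary human bronchial epithelial cells, with detection by ELISA.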

Read-out in experiment [14]: Epidermal growth factor receptor (EGFR), EGFR (gene 1956)
Put plainly: BSK_BE3C_EGFR: BioMAP Diversity Plus: BE3C Assay for Epidermal growth factor receptor (EGFR) Biomarker Activity (AID 2284281). To be noted: primary human bronchial epithelial cells. The gist of the method: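 Compound is added to human bronchial epithelial cells, cells incubate 24 h, then EGFR is detected by ELISA. Values reflect positive-direction fitting relative to DMSO.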

Read-out in experiment [15]: KRT18 (gene 3875)
Put plainly: BSK_BE3C_Keratin818: BioMAP Diversity Plus: BE3C Assay for Keratin 818 Biomarker Activity (AID 2284282). Particulars: primary human bronchial epithelial cells. The gist of the method:
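Human primary bronchial epithelial cells in the BE3C system were exposed to test chemical for 24 h, then Keratin 8/18 was quantified by ELISA. Activity was fitted in the positive direction against DMSO as negative control and baseline.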

Read-out in experiment [16]: Tissue plasminogen activator (tPA), PLAT (gene 5327)
Put plainly: BSK_BF4T_tPA: BioMAP Diversity Plus: BF4T Assay for Tissue plasminogen activator (tPA) Biomarker Activity (AID 2284272). To be noted: primary human bronchial epithelial cells with fibroblasts. The gist of the method:
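tPA level quantified by ELISA at 24 h post-treatment in bronchial epithelial/dermal fibroblast co-cultures, gain of signal scored against DMSO baseline. Parallel cultures stained with 0.1% SRB (560 nm) to flag overt cytotoxicity.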

Read-out in experiment [17]: Interleukin-8 (IL8), CXCL8 (gene 3576)
Put plainly: BSK_BF4T_IL8: BioMAP Diversity Plus: BF4T Assay for Interleukin-8 (IL8) Biomarker Activity (AID 2284263). Particulars: primary human bronchial epithelial cells with fibroblasts. In a few lines: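 Human bronchial epithelial cells with dermal fibroblasts co-culture; IL-8 measured by ELISA 24 hours after dosing, fitted vs DMSO. Cytotoxicity tracked in parallel cultures by SRB total-protein staining.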

Read-out in experiment [18]: urokinase Plasminogen Activator (uPA), PLAU (gene 5328)
Briefly: BSK_BF4T_uPA: BioMAP Diversity Plus: BF4T Assay for urokinase Plasminogen Activator (uPA) Biomarker Activity (AID 2284275). Particulars: primary human bronchial epithelial cells with fibroblasts. The gist of the method:
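Co-culture of human bronchial epithelial cells and dermal fibroblasts; uPA quantified by ELISA 24 hours after dosing, fitted relative to DMSO. Parallel SRB total-protein staining assessed overt cytotoxicity.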

Read-out in experiment [19]: Intercellular Adhesion Molecule 1 (ICAM1), ICAM1 (gene 3383)
Put plainly: BSK_BE3C_ICAM1: BioMAP Diversity Plus: BE3C Assay for Intercellular Adhesion Molecule 1 (ICAM1) Biomarker Activity (AID 2284278).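 Further: cell-surface ICAM-1 protein level quantified by ELISA.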 Particulars: primary human bronchial epithelial cells. The gist of the method: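 Primary human bronchial epithelial cells were exposed to compound for 24 h, after which cell-surface ICAM-1 was quantified by ELISA. Activity was fitted in the gain-of-signal direction against DMSO as negative control and baseline.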

Where a structure was tested more than once in an assay, its records may differ in their call. Active and inactive are the calls of the source. How the source made its calls: active means hit-call score of the fitted dose curve at least 0.9, where 1 is the maximum; inactive means score below 0.9.

As for `FC(F)(F)C(F)(F)C(F)(F)CI`, the outcome in [1] is “inactive”; in the experiment with Decorin, DCN (gene 1634) it was “inactive”; in the experiment with KRT18 (gene 3875) [2], “inactive”; in experiment [3] it was “inactive”; in [4], “inactive”; in experiment [5], “inactive”. Further, the outcome in [6], in [7], in experiment [8], in experiment [9], in experiment [10] and in experiment [11] was inactive. The result (in experiment [12]; in experiment [13]; in experiment [14]; with KRT18 (gene 3875) [15]) was inactive.

Take `CC(C)(C)C(=O)CC(=O)C(F)(F)C(F)(F)C(F)(F)F`: the outcome in [1] is “inactive”; with Decorin, DCN (gene 1634), “inactive”; with KRT18 (gene 3875) [2], “inactive”; in experiment [3], “inactive”; in [4], “inactive”; in experiment [5], “inactive”. Moreover, the result in [6], in [7], in [16], in experiment [8], in experiment [10] and in [11] was inactive. Besides, the outcome (in [12]; in experiment [13]; with KRT18 (gene 3875) [15]) was inactive.

Consider `C=C(C)C(=O)OCCC(F)(F)C(F)(F)C(F)(F)C(F)(F)C(F)(C(F)(F)F)C(F)(F)F`, for which the outcome in [17] was “inactive”; in [1], “inactive”; in the experiment with Decorin, DCN (gene 1634) it was “inactive”; in the experiment with KRT18 (gene 3875) [2] it was “inactive”; in [3] it was “inactive”; in [4], “inactive”. For the same molecule, the result in experiment [5], in [6], in experiment [7], in [16], in [8] and in experiment [10] was inactive. For the same molecule, the outcome (in [11]; in [12]; in experiment [13]; in [14]; in the experiment with KRT18 (gene 3875) [15]) was inactive.

Consider `OCC(F)(F)C(F)(F)C(F)(F)C(F)(F)C(F)(F)C(F)(F)F`, for which the outcome in [17] was “inactive”; in experiment [1] it was “inactive”; with Decorin, DCN (gene 1634), “inactive”; in the experiment with KRT18 (gene 3875) [2], “inactive”; in experiment [3], “inactive”; in [4], “inactive”. For the same molecule, the outcome in experiment [5], in [6], in experiment [8], in [18], in experiment [10] and in experiment [11] was inactive. Moreover, the outcome (in experiment [19]; in experiment [12]; with KRT18 (gene 3875) [15]) was inactive. In addition, the AC50 in [3] was 49.5 µM (active); in experiment [4], 47.9 µM (active).

As for `C=C(C)C(=O)OCC(F)(F)C(F)(F)C(F)(F)F`, the outcome in [17] was “inactive”; in experiment [1], “inactive”; with Decorin, DCN (gene 1634), “inactive”; in the experiment with KRT18 (gene 3875) [2], “inactive”; in experiment [3], “inactive”; in experiment [4], “inactive”. Also, the result in [5], in [6], in experiment [8], in experiment [9], in experiment [10] and in [11] was inactive. Besides, the outcome (in [12]; with KRT18 (gene 3875) [15]) was inactive.

In the case of `FC(F)(Br)C(F)(F)C(F)(F)C(F)(F)C(F)(F)C(F)(F)Br`, the outcome in experiment [1] was “inactive”; in the experiment with Decorin, DCN (gene 1634), “inactive”; with KRT18 (gene 3875) [2], “inactive”; in experiment [3], “inactive”; in experiment [4] it was “inactive”; in experiment [5], “inactive”. The result in experiment [6], in [7], in experiment [8], in [18], in experiment [10] and in experiment [11] was inactive. Also, the outcome (in experiment [12]; in [13]; with KRT18 (gene 3875) [15]) was inactive.

For orientation: AC50 means the concentration giving half of the maximal activity seen.
